Test results reported in ChEMBL document CHEMBL3433997, “St. Jude Leishmania screening dataset” (2016).

The compounds below were run against Solute carrier family 2, facilitated glucose transporter member 1 (Homo sapiens) (UniProt P11166) (assay: ST_JUDE_LEISH: Cytotoxicity at 2uM final concentration against transgenic Leishmania Mexicana promastigotes LmGLUT1 that are glucose transport deficient and complemented with the human glucose transporter GLUT1. Activity is measured by DNA content using SYBR green in vitro).
Sequence of Solute carrier family 2, facilitated glucose transporter member 1 (Homo sapiens) (P11166 whole entry): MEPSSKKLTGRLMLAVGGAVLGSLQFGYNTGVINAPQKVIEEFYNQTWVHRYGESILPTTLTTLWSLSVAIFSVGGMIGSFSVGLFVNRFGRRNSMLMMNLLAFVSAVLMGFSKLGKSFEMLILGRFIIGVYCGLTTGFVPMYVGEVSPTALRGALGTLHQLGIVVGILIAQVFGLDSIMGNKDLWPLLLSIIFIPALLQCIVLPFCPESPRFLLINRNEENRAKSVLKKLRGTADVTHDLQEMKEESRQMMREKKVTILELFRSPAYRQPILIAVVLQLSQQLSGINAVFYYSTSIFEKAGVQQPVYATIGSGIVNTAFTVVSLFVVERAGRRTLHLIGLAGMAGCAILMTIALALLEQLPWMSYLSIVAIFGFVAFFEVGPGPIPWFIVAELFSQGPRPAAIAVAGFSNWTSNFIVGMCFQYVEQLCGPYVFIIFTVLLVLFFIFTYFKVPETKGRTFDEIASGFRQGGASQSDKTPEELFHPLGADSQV
Format: functional
Work on `Cc1cc(NCCc2ccccc2)nc(NC(=N)Nc2ccc(Cl)cc2)n1` yielded an inhibition of 0.08%.
Compound `O=S(=O)(NC1CCN(c2ccnc3cc(Cl)ccc23)C1)c1cccc(F)c1` (stereo not given) has an inhibition of 10.1%.
Compound `COc1ccc(Cn2c(Nc3cccc(C(F)(F)F)c3)nc3cc(C(=O)NCCN4CCCC4)cnc32)cc1Cl` has an inhibition of 13.2%.
With `CC1(C)N=C(NC(=O)c2cc([N+](=O)[O-])cc([N+](=O)[O-])c2)N=C(N)N1OCc1cccc2ccccc12` the inhibition was -1.97%.
In the case of `COc1ccc2[nH]cc(C3CCN(CCCCNC(=O)c4ccc(NC(=O)c5ccc(Cl)cc5)cc4)CC3)c2c1`, the inhibition is reported as 4.59%.
`O=C(Nc1cccc(C(F)(F)F)c1)N1CCOC(CCN2CCC3(CCc4ccccc43)CC2)(c2ccc(Cl)c(Cl)c2)C1` (stereo not given) gave an inhibition of 5.08%.
In the case of `Cc1nc(N/C=C/c2ccc(O)cc2)cc(N2CCCC2)n1`, the inhibition is reported as 8.44%.
`COc1cccc(CNC(=O)c2ccnc(-c3ccc(CNCCOc4ccccc4)cc3)c2)c1` showed an inhibition of 1.12%.
With `CCCn1c(Sc2ccc(C#N)c([N+](=O)[O-])c2)nnc1-c1cc(OC)cc(OC)c1` the inhibition was 0.5%.
In the case of `Cc1nc(N)nc(N)c1Oc1cccc(Cl)c1`, the inhibition is reported as 3.72%.
`CCCCCCCc1c(C)nc2cc(OC)ccc2c1O` was tested, and the inhibition was 7.36%.
With `c1ccc(CN2CCC(NCc3ccccc3-c3ccc(CNC4CCCC4)cc3)CC2)cc1` the inhibition was 4.61%.
`CCOc1ccccc1N1CCN(CCCNC(=O)/C(=C/C=C/c2cc3cc(Cl)c(Cl)cc3[nH]2)OC)CC1` showed an inhibition of 1.44%.
Compound `COc1ccc(NC(=O)c2ccc(Br)c(C)c2)cc1N1CCN(CCCCc2ccccc2)CC1` has an inhibition of 1.19%.
Compound `O=C(/C=C/c1ccc(Cl)c(Cl)c1)NCCCCCN1CCC(n2c(=O)[nH]c3ccccc32)CC1` has an inhibition of 8.14%.
Compound `CN(C)S(=O)(=O)c1ccc(N2C(=O)C3C(C2=O)C2(c4ccccc4)C(=O)C3(c3ccccc3)C(c3ccccc3)=C2c2ccccc2)cc1` (stereo not given) has an inhibition of -0.75%.
For `CCOC(=O)C(C#N)NC(=O)C=Cc1ccccc1` (stereo not given), the inhibition was 7.73%.
In the case of `COc1c(Br)cc(Br)cc1C(C)=O`, the inhibition is reported as 3.62%.
With `CC(C)CC(NC(=O)c1cccc(OCCN2CCOCC2)c1)C(=O)NC(/C=N/NC(=O)c1ccccc1)CCc1ccccc1` (stereo not given) the inhibition was 7.09%.
`COc1cc(NC(=O)/C=C/c2cccc3cc[nH]c23)ccc1OCCN(C(C)C)C(C)C` gave an inhibition of 2.46%.
`CCOCc1cnc(C)nc1CNC(=O)c1c(C)[nH]c2ccc(C)cc12` gave an inhibition of 0.96%.
Work on `CC(CON1C(N)=NC(N)=NC1(C)C)c1ccc(Cl)cc1Cl` (stereo not given) yielded an inhibition of 23.2%.
Work on `O=c1cc(NCCCNCc2scc3c(Cl)cc(C(F)(F)F)nc23)[nH]c2ccccc12` yielded an inhibition of 2.13%.
`Cn1nc(-c2cccc(CN[C@@H]3CCc4ccc(O)cc43)c2)c2cnc(NCCCN3CCCC3)nc21` showed an inhibition of 11.2%.
For `Nc1cccc(CNCc2cccc(-c3cccc(-c4nc5cc(F)ccc5[nH]4)c3)c2)c1`, the inhibition was 0.35%.
For `Fc1ccc(CNc2ncc(-c3ccsc3)c(-c3nccs3)n2)cc1`, the inhibition was 0.01%.
`CCc1cccc2c(C#N)cn(CC(=O)NCCc3ccccc3)c12` showed an inhibition of 6.99%.
Compound `Cc1cc(N2CCCC2)nc(Nc2ccc(NC(=O)C(C)Oc3ccccc3)cc2)n1` (stereo not given) has an inhibition of 10.6%.
With `CCCC(C)NC(=O)[C@H]1CNCCN1C(=O)CCCc1ccccc1` (stereo not given in full) the inhibition was 8.59%.
Compound `COc1ccc2[nH]ccc(=NN=Cc3ccc(N(C)C)cc3)c2c1` has an inhibition of 2.69%.
`Cc1nc(N)nc(N)c1CCCOc1ccccc1Cl` was tested, and the inhibition was 13.2%.
Compound `COc1cc(F)c2ncc(Cl)c(CCN3CCC(NCc4ccc5c(n4)NC(=O)CS5)CC3)c2c1` has an inhibition of 8.34%.
In the case of `CCOc1ccc(Nc2nc(N)c3ccccc3n2)cc1`, the inhibition is reported as 12.3%.
`c1cc(OCCN2CCCC2)ccc1CNC1CCN(CC2CCCCC2)CC1` showed an inhibition of -3.76%.
With `Cc1[nH]cnc1CSCCNC(=N)NCCCCCCCCNC(=N)NCCSCc1nc[nH]c1C` the inhibition was -1.07%.
Work on `Cc1cc(-c2cc(Cl)ccc2Cl)no1` yielded an inhibition of -2.71%.
Compound `CC(=O)Nc1nc(C(=O)Nc2cccc(-c3ccc4c(cnn4CC4CC4)c3)c2)cs1` has an inhibition of 1.74%.
For `CC(C)c1ccc(S(=O)(=O)Nc2cccc(CCN3CCC(N4CCCCC4)CC3)c2)cc1`, the inhibition was 38%.
In the case of `COc1ccc2nccc([C@@H](O)CNCCCN(C)CCOc3cc(F)cc(F)c3)c2c1`, the inhibition is reported as 6.85%.
For `Nc1c2c(nc3ccccc13)C(=Cc1ccc(O)cc1)CCC2`, the inhibition was 5.91%.

The compounds below were run against Hexose transporter 1 (Plasmodium falciparum) (UniProt O97467) (assay: ST_JUDE_LEISH: Cytotoxicity at 2uM final concentration against transgenic Leishmania Mexicana promastigotes LmPfHT that are glucose transport deficient and complemented with the Plasmodium falciparum hexose transporter. Activity is measured by DNA content using SYBR green in vitro).
Format: functional
`Cc1cc(NCCc2ccccc2)nc(NC(=N)Nc2ccc(Cl)cc2)n1` was tested, and the inhibition was 2.1%.
Work on `O=S(=O)(NC1CCN(c2ccnc3cc(Cl)ccc23)C1)c1cccc(F)c1` (stereo not given) yielded an inhibition of 9.98%.
`COc1ccc(Cn2c(Nc3cccc(C(F)(F)F)c3)nc3cc(C(=O)NCCN4CCCC4)cnc32)cc1Cl` was tested, and the inhibition was 12.9%.
`CC1(C)N=C(NC(=O)c2cc([N+](=O)[O-])cc([N+](=O)[O-])c2)N=C(N)N1OCc1cccc2ccccc12` was tested, and the inhibition was -0.29%.
`COc1ccc2[nH]cc(C3CCN(CCCCNC(=O)c4ccc(NC(=O)c5ccc(Cl)cc5)cc4)CC3)c2c1` gave an inhibition of 4.04%.
`O=C(Nc1cccc(C(F)(F)F)c1)N1CCOC(CCN2CCC3(CCc4ccccc43)CC2)(c2ccc(Cl)c(Cl)c2)C1` (stereo not given) showed an inhibition of 4.51%.
For `Cc1nc(N/C=C/c2ccc(O)cc2)cc(N2CCCC2)n1`, the inhibition was 6.81%.
`COc1cccc(CNC(=O)c2ccnc(-c3ccc(CNCCOc4ccccc4)cc3)c2)c1` was tested, and the inhibition was 1.69%.
Work on `CCCn1c(Sc2ccc(C#N)c([N+](=O)[O-])c2)nnc1-c1cc(OC)cc(OC)c1` yielded an inhibition of 4.36%.
`Cc1nc(N)nc(N)c1Oc1cccc(Cl)c1` was tested, and the inhibition was 0.81%.
For `CCCCCCCc1c(C)nc2cc(OC)ccc2c1O`, the inhibition was 9.59%.
Work on `c1ccc(CN2CCC(NCc3ccccc3-c3ccc(CNC4CCCC4)cc3)CC2)cc1` yielded an inhibition of 3.06%.
Compound `CCOc1ccccc1N1CCN(CCCNC(=O)/C(=C/C=C/c2cc3cc(Cl)c(Cl)cc3[nH]2)OC)CC1` has an inhibition of -0.07%.
With `COc1ccc(NC(=O)c2ccc(Br)c(C)c2)cc1N1CCN(CCCCc2ccccc2)CC1` the inhibition was 0.21%.
Compound `O=C(/C=C/c1ccc(Cl)c(Cl)c1)NCCCCCN1CCC(n2c(=O)[nH]c3ccccc32)CC1` has an inhibition of 7.32%.
`CN(C)S(=O)(=O)c1ccc(N2C(=O)C3C(C2=O)C2(c4ccccc4)C(=O)C3(c3ccccc3)C(c3ccccc3)=C2c2ccccc2)cc1` (stereo not given) gave an inhibition of -2.18%.
`CCOC(=O)C(C#N)NC(=O)C=Cc1ccccc1` (stereo not given) was tested, and the inhibition was 6.93%.
`COc1c(Br)cc(Br)cc1C(C)=O` gave an inhibition of 3.58%.
`CC(C)CC(NC(=O)c1cccc(OCCN2CCOCC2)c1)C(=O)NC(/C=N/NC(=O)c1ccccc1)CCc1ccccc1` (stereo not given) showed an inhibition of 8.91%.
Compound `COc1cc(NC(=O)/C=C/c2cccc3cc[nH]c23)ccc1OCCN(C(C)C)C(C)C` has an inhibition of 1.55%.
`CCOCc1cnc(C)nc1CNC(=O)c1c(C)[nH]c2ccc(C)cc12` showed an inhibition of 0.7%.
With `CC(CON1C(N)=NC(N)=NC1(C)C)c1ccc(Cl)cc1Cl` (stereo not given) the inhibition was 37.1%.
With `O=c1cc(NCCCNCc2scc3c(Cl)cc(C(F)(F)F)nc23)[nH]c2ccccc12` the inhibition was 2.43%.
`Cn1nc(-c2cccc(CN[C@@H]3CCc4ccc(O)cc43)c2)c2cnc(NCCCN3CCCC3)nc21` showed an inhibition of 4.83%.
`Nc1cccc(CNCc2cccc(-c3cccc(-c4nc5cc(F)ccc5[nH]4)c3)c2)c1` showed an inhibition of 0.35%.
`Fc1ccc(CNc2ncc(-c3ccsc3)c(-c3nccs3)n2)cc1` showed an inhibition of 4.04%.
`CCc1cccc2c(C#N)cn(CC(=O)NCCc3ccccc3)c12` showed an inhibition of 9.88%.
`Cc1cc(N2CCCC2)nc(Nc2ccc(NC(=O)C(C)Oc3ccccc3)cc2)n1` (stereo not given) was tested, and the inhibition was 15.9%.
Compound `CCCC(C)NC(=O)[C@H]1CNCCN1C(=O)CCCc1ccccc1` (stereo not given in full) has an inhibition of 7.9%.
In the case of `COc1ccc2[nH]ccc(=NN=Cc3ccc(N(C)C)cc3)c2c1`, the inhibition is reported as 3.94%.
`Cc1nc(N)nc(N)c1CCCOc1ccccc1Cl` showed an inhibition of 27.9%.
Work on `COc1cc(F)c2ncc(Cl)c(CCN3CCC(NCc4ccc5c(n4)NC(=O)CS5)CC3)c2c1` yielded an inhibition of 8.44%.
For `CCOc1ccc(Nc2nc(N)c3ccccc3n2)cc1`, the inhibition was 10.3%.
`c1cc(OCCN2CCCC2)ccc1CNC1CCN(CC2CCCCC2)CC1` gave an inhibition of -0.11%.
With `Cc1[nH]cnc1CSCCNC(=N)NCCCCCCCCNC(=N)NCCSCc1nc[nH]c1C` the inhibition was 0.71%.
Compound `Cc1cc(-c2cc(Cl)ccc2Cl)no1` has an inhibition of 0.03%.
Compound `CC(=O)Nc1nc(C(=O)Nc2cccc(-c3ccc4c(cnn4CC4CC4)c3)c2)cs1` has an inhibition of 1.84%.
`CC(C)c1ccc(S(=O)(=O)Nc2cccc(CCN3CCC(N4CCCCC4)CC3)c2)cc1` was tested, and the inhibition was 4.08%.
`COc1ccc2nccc([C@@H](O)CNCCCN(C)CCOc3cc(F)cc(F)c3)c2c1` was tested, and the inhibition was 7.45%.
With `Nc1c2c(nc3ccccc13)C(=Cc1ccc(O)cc1)CCC2` the inhibition was 8.35%.
